# System: Plasmodium falciparum
# Assay: GSK_TCMDC: Inhibition of Plasmodium falciparum 3D7 in whole red blood cells, using parasite LDH activity as an index of growth. Test compounds present at 2uM
# Format: functional
row,Compound,Inhibition [%]
1,COc1ccc(C2CCN(CCCNC(=O)c3ccc(NC(=O)c4ccc(Cl)cc4)cc3)CC2)c(OC)c1,99
2,CC(C)COc1ccc(Cl)cc1Cc1ccc(-c2nc3ccc(F)cc3[nH]2)o1,97
3,O=C(/C=C/c1ccc(Cl)c(Cl)c1)NCCCCCN1CCC(CCCNC(=O)Nc2ccc(C(F)(F)F)cc2)CC1,91
4,CCOc1cc(O)c(-c2nc(N)ncc2-c2ccc3c(c2)OCCO3)cc1CC,99
5,CC(C)c1ccc(-c2noc(SCC(=O)N(C)c3ccc(F)cc3)n2)cc1,84
6,CN(C)CCNCc1nc(-c2ccc3c(Nc4ccc(Cl)cc4F)ccnc3c2)cs1,100
7,CN1CCN(c2cc3c(cc2Cl)CCN3C(=O)Nc2ccc(NC(=O)c3ccc(C(F)(F)F)cc3)cc2)CC1.Cl,100
8,O=C(O)C(F)(F)F.c1ccc(CNCc2cccc(-c3cccc(-c4nc5ccccc5[nH]4)c3)c2)cc1,100
9,CC(=O)c1ccc2cc(C(=O)NC3CCC(CCN4CCc5ccc(-c6noc(C)n6)cc5CC4)CC3)[nH]c2c1.Cl (stereo not drawn),81
10,Br.CCC(ON1C(N)=NC(N)=NC1(C)C)c1ccc(Cl)cc1 (stereo not drawn),91
11,O=C(/C=C/c1ccc(Cl)c(Cl)c1)NCCCCCN1CCC(NC(=O)NC2CCCCC2)CC1,96
12,Cn1ccnc1-c1nc2ccccn2c1NCC(=O)Nc1ccccc1N1CCCCC1,85
13,CC(C)c1ccc(C(NC(=O)C2CCCCC2)c2ccc3cccnc3c2O)cc1 (stereo not drawn),89
14,CN1CCN(c2cccc(-c3nnc(-c4ccc(OCC(=O)NCc5ccc(C(F)(F)F)cc5)c([N+](=O)[O-])c4)o3)c2)CC1,90
15,Fc1cccc(COc2ccc(Nc3ncnc4sc(C#CCNC5CCCC5)cc34)cc2Cl)c1,100
16,Cn1cncc1-c1ccc2c(-c3ccsc3)cnc(N)c2c1,97
17,CCCC1N=C(N)N=C(N)N1c1cccc(C(F)(F)F)c1.Cl (stereo not drawn),95
18,COc1ccc(CN2CCC(C(=O)Nc3cccc(-c4cccc(Cl)c4)c3)CC2)cc1O,91
19,Cc1cccc(C(=O)Nc2ccnc(N3CCC(N(C)Cc4ccccc4)CC3)c2)c1.O=C(O)C(F)(F)F,93
20,O=C(NCCNc1ccnc(NCc2ccc(F)cc2)n1)c1cc2ccccc2s1,99
21,O=C(Nc1cccc(-c2ccc(-c3nc4cc(F)ccc4[nH]3)cc2)c1)c1csnn1,94
22,CC(C)C[C@H](NC(=O)c1ccc(OCCN2CCOCC2)cc1)C(=O)N[C@H](/C=N/NC(=O)c1ccccc1)CCc1ccccc1,98
23,O=C1CCCC1Sc1nc2ccccc2c(=O)n1-c1ccc(Cl)c(Cl)c1 (stereo not drawn),97
24,CNC(=O)Cc1ccc(C(=O)Nc2cccc(-c3csc(-c4nc5ccccc5[nH]4)c3)c2)cc1,95
25,N#Cc1ccc(CN2CCC(Oc3ccc(NC(=O)c4cccs4)cc3Cl)CC2)cc1.O=C(O)C(F)(F)F,95
26,O=C(O)C(F)(F)F.c1cc(CN2CCN(CCN3CCOCC3)CC2)cc(-c2csc(-c3nc4ccccc4[nH]3)c2)c1,100
27,CCCCOc1cc(C)nc2ccc(NC(=O)COCC(=O)Nc3ccc4nc(C)cc(OCCCC)c4c3)cc12,90
28,COc1ccc(-c2ccc(NC(=O)c3ccc(C#N)cc3)c(F)c2)cc1CN(C)CCN(C)C.O=C(O)C(F)(F)F,88

# System: Plasmodium falciparum
# Assay: GSK_TCMDC: Inhibition of Plasmodium falciparum Dd2 in whole red blood cells, using parasite LDH activity as an index of growth. Test compounds present at 2uM
# Format: functional
row,Compound,Inhibition [%]
1,COc1cc2ncnc(Nc3ccc(OCc4ccccc4Br)c(OC)c3)c2cc1OC.Cl,62
2,CCCN(c1ccc(C(F)(F)F)cc1[N+](=O)[O-])S(=O)(=O)C(c1ccccc1)c1ccc(C(F)(F)F)cc1[N+](=O)[O-] (stereo not drawn),49
3,COc1ccc(CN2CCC(N3CC(c4ccccc4)(c4ccccc4)OCC3=O)C2)c(O)c1.O=C(O)C(F)(F)F (stereo not drawn),27
4,O=C(Nc1ccc(Br)cc1)c1cc(Br)ccc1NS(=O)(=O)c1ccc(C(F)(F)F)cc1,56
5,Cc1cccc2nc(-c3cccc(-c4ccc(NC(=O)NC5CC5c5ccccc5)cc4)c3)[nH]c12 (stereo not drawn),49
6,CC(C)(C)OC(=O)[C@H](CC(N)=O)NC(=O)c1ccc(-c2ccc(-c3nc4cc(C(F)(F)F)ccc4[nH]3)s2)cc1,88
7,O=[N+]([O-])c1c(O)nc2c(c1O)CCC2,1
8,COc1ccc2nc(C)cc(N/N=C/c3ccc([N+](=O)[O-])o3)c2c1,100
9,Fc1ccc2[nH]c(-c3ccc(-c4ccc(CN5CCC(CCN6CCCCC6)CC5)cc4)s3)nc2c1.O=C(O)C(F)(F)F,100
10,Cc1[nH]c(C)c(-c2csc3ccccc23)c(=O)c1Cl,75
11,CS(=O)(=O)c1ccc(CCNCc2ccc(-c3ccc(CN(C(=O)c4ccc(Cl)nc4)C4CCN(Cc5ccccc5)CC4)cc3)nc2)cc1.O=C(O)C(F)(F)F,70
12,Cc1ccc(-c2ccn(Cc3ccc(OCc4ccccc4)cc3)n2)cn1.Cc1ccc(-c2ccnn2Cc2ccc(OCc3ccccc3)cc2)cn1,92
13,COc1ccc(C2CCN(CCCNC(=O)c3ccc(NC(=O)c4ccc(Cl)cc4)cc3)CC2)c(OC)c1,58
14,CC(C)COc1ccc(Cl)cc1Cc1ccc(-c2nc3ccc(F)cc3[nH]2)o1,49
15,O=C(/C=C/c1ccc(Cl)c(Cl)c1)NCCCCCN1CCC(CCCNC(=O)Nc2ccc(C(F)(F)F)cc2)CC1,19
16,CCOc1cc(O)c(-c2nc(N)ncc2-c2ccc3c(c2)OCCO3)cc1CC,68
17,CC(C)c1ccc(-c2noc(SCC(=O)N(C)c3ccc(F)cc3)n2)cc1,77
18,CN(C)CCNCc1nc(-c2ccc3c(Nc4ccc(Cl)cc4F)ccnc3c2)cs1,100
19,CN1CCN(c2cc3c(cc2Cl)CCN3C(=O)Nc2ccc(NC(=O)c3ccc(C(F)(F)F)cc3)cc2)CC1.Cl,99
20,O=C(O)C(F)(F)F.c1ccc(CNCc2cccc(-c3cccc(-c4nc5ccccc5[nH]4)c3)c2)cc1,38

row,Compound,Inhibition [%]
1,CC(=O)c1ccc2cc(C(=O)NC3CCC(CCN4CCc5ccc(-c6noc(C)n6)cc5CC4)CC3)[nH]c2c1.Cl (stereo not drawn),45
2,Br.CCC(ON1C(N)=NC(N)=NC1(C)C)c1ccc(Cl)cc1 (stereo not drawn),90
3,O=C(/C=C/c1ccc(Cl)c(Cl)c1)NCCCCCN1CCC(NC(=O)NC2CCCCC2)CC1,44
4,Cn1ccnc1-c1nc2ccccn2c1NCC(=O)Nc1ccccc1N1CCCCC1,57
5,CC(C)c1ccc(C(NC(=O)C2CCCCC2)c2ccc3cccnc3c2O)cc1 (stereo not drawn),70
6,CN1CCN(c2cccc(-c3nnc(-c4ccc(OCC(=O)NCc5ccc(C(F)(F)F)cc5)c([N+](=O)[O-])c4)o3)c2)CC1,44
7,Fc1cccc(COc2ccc(Nc3ncnc4sc(C#CCNC5CCCC5)cc34)cc2Cl)c1,78
8,Cn1cncc1-c1ccc2c(-c3ccsc3)cnc(N)c2c1,72
9,CCCC1N=C(N)N=C(N)N1c1cccc(C(F)(F)F)c1.Cl (stereo not drawn),7
10,COc1ccc(CN2CCC(C(=O)Nc3cccc(-c4cccc(Cl)c4)c3)CC2)cc1O,0
11,Cc1cccc(C(=O)Nc2ccnc(N3CCC(N(C)Cc4ccccc4)CC3)c2)c1.O=C(O)C(F)(F)F,2
12,O=C(NCCNc1ccnc(NCc2ccc(F)cc2)n1)c1cc2ccccc2s1,17
13,O=C(Nc1cccc(-c2ccc(-c3nc4cc(F)ccc4[nH]3)cc2)c1)c1csnn1,31
14,CC(C)C[C@H](NC(=O)c1ccc(OCCN2CCOCC2)cc1)C(=O)N[C@H](/C=N/NC(=O)c1ccccc1)CCc1ccccc1,90
15,O=C1CCCC1Sc1nc2ccccc2c(=O)n1-c1ccc(Cl)c(Cl)c1 (stereo not drawn),42
16,CNC(=O)Cc1ccc(C(=O)Nc2cccc(-c3csc(-c4nc5ccccc5[nH]4)c3)c2)cc1,69
17,N#Cc1ccc(CN2CCC(Oc3ccc(NC(=O)c4cccs4)cc3Cl)CC2)cc1.O=C(O)C(F)(F)F,96
18,O=C(O)C(F)(F)F.c1cc(CN2CCN(CCN3CCOCC3)CC2)cc(-c2csc(-c3nc4ccccc4[nH]3)c2)c1,99
19,CCCCOc1cc(C)nc2ccc(NC(=O)COCC(=O)Nc3ccc4nc(C)cc(OCCCC)c4c3)cc12,28
20,COc1ccc(-c2ccc(NC(=O)c3ccc(C#N)cc3)c(F)c2)cc1CN(C)CCN(C)C.O=C(O)C(F)(F)F,0

# — ChEMBL document CHEMBL1157539, “Thousands of chemical starting points for antimalarial lead identification” (Nature, 2010)
